Test results published in PubChem BioAssay.
Activity calls are given as the source filed them.

Assay: growth of efflux-deficient E. coli DRC39 – strain DRC39, OD650, 24 h, E. coli filamentation inducers, primary screen (AID 1178);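 further: growth measured as culture turbidity by optical density at 650 nm; test concentration not given here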
Conditions: E. coli DRC39 acrAB, higher = more signal, called active from +8 up or from −8 down

z-score, inactive:
C=CCC(OC(C)=O)[C@@H]1[C@@H](N(Cc2ccc(-c3ccccc3)cc2)C(=O)Cc2ccc(F)cc2)c2cc(OCCCO)ccc2N1C(=O)Cc1ccc(OC)cc1 (stereo partly drawn) -0.455, COC(=O)[C@@]1(Cc2ccc(OC)cc2)[C@H]2c3cc(C(=O)N(C)C)n(C[C@H](O)CO)c3C[C@H]2CN1C(=O)c1ccccc1 -1.46, Cn1cccc1C(O)C1C=CC2C(=O)NC(=O)C2N1Nc1ccc(Cl)cc1Cl (stereo not drawn) -1.09, COc1ccc([Si](C)(C)[C@@H]2[C@@H](CC(=O)N(CCO)Cc3ccccc3)O[C@]3(C(=O)N(Cc4cccc(N5C(=O)c6cccc7cccc5c67)c4)c4ccccc43)[C@H]2C)cc1 1.75, Cc1ccc(S[C@]2(C(=O)NCC(F)(F)F)CC(=O)N(Cc3ccccc3C(F)(F)F)[C@@H]2c2ccc(CO)cc2I)cc1 0.506, CCOc1cc(C(O)C2C=CC3C(=O)N(c4ccccc4)C(=O)C3N2Nc2ccc(C#N)cc2)ccc1O (stereo not drawn) -0.523, COCCOC(=O)N1C(=O)[C@@]2(c3ccccc31)[C@H](C(=O)N1CCN(c3ncccn3)CC1)[C@H]1C(=O)O[C@H](c3ccccc3)[C@H](c3ccccc3)N1[C@@H]2c1ccc(O)cc1 -0.612, CCCC[C@@H]1C[C@H]1[C@@H](NC(=O)c1cccs1)c1ccc(C(F)(F)F)cc1 -0.82, COC(=O)c1ccc([C@H](NC(=O)c2ccco2)[C@]2(C)C[C@H]2C2CCCCC2)cc1 -0.827, O[C@@H](Cc1ccccc1)[C@@H](/C=C/C1CC1)N(CC#Cc1ccccc1)Cc1cccc(Cl)c1 0.839, N#Cc1ccc(C(O)C2C=CC3C(=O)N(c4ccccc4)C(=O)C3N2Nc2ccccc2)cc1 (stereo not drawn) 0.366, CC(C)N1C(=O)c2ccccc2[C@@H](C(=O)NC2CC2)[C@@H]1c1ccc(CO)cc1 0.0426, COC(=O)c1nc2oc1CC[C@@H](CO)NC(=O)N(C)Cc1cnnn1C[C@H](Cc1ccccc1)NC2=O 0.218, C=CCNC(=O)[C@@H]1[C@H]2C(=O)O[C@H](c3ccccc3)[C@H](c3ccccc3)N2[C@H](c2ccc(O)cc2)[C@@]12C(=O)N(C(=O)OCCOC)c1ccc(C#CC3(O)CCCCCC3)cc12 0.891, O=C1C=C(c2ccccc2)C(=O)c2ccc([C@H]3Oc4ccccc4S(=O)(=O)N4CCC[C@@H]34)cc21 1.81, C=C(COC)/C(=C/C[C@H](OC(C)=O)c1ccc(OCCO)cc1)c1cc(C(=O)OC)ccc1OC 1.94, CC(C)[Si](C#C[Si](C(C)C)(C(C)C)C(C)C)(O[C@H](C)c1cn([C@H](CO)Cc2ccccc2)nn1)C(C)C 1.17, CC1CC/C=C\[C@H]2OC34C=CCN(C(C)C)C(=O)[C@H]3N(CCCCCCO)C(=O)[C@@H]4C2C(=O)O1 (stereo partly drawn) 1.05, CC1CC/C=C\[C@H]2OC34C=CCN(c5ccc(Cl)cc5)C(=O)[C@H]3N(CCCCCO)C(=O)[C@]4(C)C2C(=O)O1 (stereo partly drawn) -0.113, COCCCNC(=O)[C@@]1(Sc2ccc(C)cc2)CC(=O)N(C2CCCCC2)[C@@H]1c1ccc(CO)cc1 0.235, [N-]=[N+]=Nc1ccccc1[C@H]1OC(c2ccc(OCCCO)cc2)=N[C@@]1(Cc1ccccc1)C(=O)N1CCCCC1 0.359, CC(C)OC(=O)C=C1C[C@@H](c2ccc(C(F)(F)F)cc2)O[C@@H](c2ccc(C(F)(F)F)cc2)O1 0.2, [N-]=[N+]=Nc1ccccc1[C@@H]1OC(c2ccc(OCCCO)cc2)=N[C@]1(Cc1ccccc1)C(=O)NCC(O)CO (stereo partly drawn) 2.24, [N-]=[N+]=Nc1ccccc1C[C@]1(C(N)=O)N=C(c2ccc(OCCCO)cc2)O[C@H]1c1ccccc1N=[N+]=[N-] 0.892, C[C@@H]1NC(=O)[C@@]23C(=O)N[C@@H](Cc4ccccc4)C2[C@H](C)[C@@]2(C)O[C@H]2C3/C=C/C/C=C\CNC(=O)[C@@H]2CCCN2C1=O (stereo partly drawn) -0.4, COCCCNC(=O)[C@]1(CCS(=O)(=O)c2ccccc2)N=C(c2ccc(OCCCO)cc2)O[C@@H]1c1ccccc1N=[N+]=[N-] 0.357, O=C1OCCC/C=C\[C@H]2OC34C=CCN(CCN5CCOCC5)C(=O)[C@H]3N(CCCCCCO)C(=O)[C@@H]4C12 (stereo partly drawn) 0.251

Assay: growth of efflux-deficient E. coli DRC39 – strain DRC39, OD650, 48 h, E. coli filamentation inducers, primary screen (AID 1179);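 further: screen aims at cell division blockers that make cells filament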
Conditions: E. coli DRC39 delta-acrAB growth, higher = more signal, called active from +8 up or from −8 down

z-score, inactive:
[N-]=[N+]=NCc1ccccc1C[C@@]1(C(=O)N2CCCCC2)N=C(c2ccc(OCCCO)cc2)O[C@@H]1c1ccccc1 0.696, O=C1O[C@@H](c2ccccc2)[C@@H](c2ccccc2)N2[C@@H](c3ccc(OCCO)cc3)[C@]3(C(=O)Nc4ccccc43)[C@@H](C(=O)O)[C@H]12 -0.513, CC(CO)N1C(=O)[C@@H]2[C@H]3C(=O)OCC=C[C@H]3OC23C=CCN(C(C)(C)C)C(=O)[C@@H]13 (stereo partly drawn) -0.762, CN1C(=O)C2C=CC(C(O)c3cccc4ccccc34)N(N3CCCCC3)C2C1=O (stereo not drawn) -0.456, CN(C)C(=O)[C@]1(CCS(=O)(=O)c2ccccc2)N=C(c2ccc(OCCCO)cc2)O[C@@H]1c1ccccc1N=[N+]=[N-] 0.393, COC(=O)[C@@]1(Cc2ccc(F)cc2)[C@H]2c3cc(C(=O)N4CCCC4)n(CCc4ccc(O)c(O)c4)c3C[C@H]2CN1C(=O)c1ccccc1 -0.177, CN(C)CCCNC(=O)[C@@]1(c2ccc([N+](=O)[O-])cc2)CC(=O)N(CC23CC4CC(CC(C4)C2)C3)[C@@H]1c1ccc(CO)cc1I -2.96, Cc1cc(C)c(C(O)C2C=CC3C(=O)NC(=O)C3N2Nc2ccc(Cl)cc2Cl)c(C)c1 (stereo not drawn) -1.17, COCCOC(=O)N1C(=O)[C@@]2(c3cc(C#CC4=CCCCC4)ccc31)[C@H](c1ccc(OCCO)cc1)N1[C@H](c3ccccc3)[C@H](c3ccccc3)OC(=O)[C@H]1[C@@H]2C(=O)N1CCN(c2ncccn2)CC1 0.0375, C=CCC(OC(C)=O)[C@@H]1[C@@H](N(Cc2ccc(-c3ccccc3)cc2)C(=O)Cc2ccc(F)cc2)c2cc(OCCCO)ccc2N1C(=O)Cc1ccc(OC)cc1 (stereo partly drawn) -0.14, COC(=O)[C@@]1(Cc2ccc(OC)cc2)[C@H]2c3cc(C(=O)N(C)C)n(C[C@H](O)CO)c3C[C@H]2CN1C(=O)c1ccccc1 -1.11, Cn1cccc1C(O)C1C=CC2C(=O)NC(=O)C2N1Nc1ccc(Cl)cc1Cl (stereo not drawn) -1.28, COc1ccc([Si](C)(C)[C@@H]2[C@@H](CC(=O)N(CCO)Cc3ccccc3)O[C@]3(C(=O)N(Cc4cccc(N5C(=O)c6cccc7cccc5c67)c4)c4ccccc43)[C@H]2C)cc1 1.51, Cc1ccc(S[C@]2(C(=O)NCC(F)(F)F)CC(=O)N(Cc3ccccc3C(F)(F)F)[C@@H]2c2ccc(CO)cc2I)cc1 1.21, CCOc1cc(C(O)C2C=CC3C(=O)N(c4ccccc4)C(=O)C3N2Nc2ccc(C#N)cc2)ccc1O (stereo not drawn) -0.245, COCCOC(=O)N1C(=O)[C@@]2(c3ccccc31)[C@H](C(=O)N1CCN(c3ncccn3)CC1)[C@H]1C(=O)O[C@H](c3ccccc3)[C@H](c3ccccc3)N1[C@@H]2c1ccc(O)cc1 0.075, CCCC[C@@H]1C[C@H]1[C@@H](NC(=O)c1cccs1)c1ccc(C(F)(F)F)cc1 -0.734, COC(=O)c1ccc([C@H](NC(=O)c2ccco2)[C@]2(C)C[C@H]2C2CCCCC2)cc1 -0.565, O[C@@H](Cc1ccccc1)[C@@H](/C=C/C1CC1)N(CC#Cc1ccccc1)Cc1cccc(Cl)c1 1.01, N#Cc1ccc(C(O)C2C=CC3C(=O)N(c4ccccc4)C(=O)C3N2Nc2ccccc2)cc1 (stereo not drawn) 0.0165, CC(C)N1C(=O)c2ccccc2[C@@H](C(=O)NC2CC2)[C@@H]1c1ccc(CO)cc1 -0.452, COC(=O)c1nc2oc1CC[C@@H](CO)NC(=O)N(C)Cc1cnnn1C[C@H](Cc1ccccc1)NC2=O 1.12, C=CCNC(=O)[C@@H]1[C@H]2C(=O)O[C@H](c3ccccc3)[C@H](c3ccccc3)N2[C@H](c2ccc(O)cc2)[C@@]12C(=O)N(C(=O)OCCOC)c1ccc(C#CC3(O)CCCCCC3)cc12 0.957, O=C1C=C(c2ccccc2)C(=O)c2ccc([C@H]3Oc4ccccc4S(=O)(=O)N4CCC[C@@H]34)cc21 0.587, C=C(COC)/C(=C/C[C@H](OC(C)=O)c1ccc(OCCO)cc1)c1cc(C(=O)OC)ccc1OC 1.37, CC(C)[Si](C#C[Si](C(C)C)(C(C)C)C(C)C)(O[C@H](C)c1cn([C@H](CO)Cc2ccccc2)nn1)C(C)C 1.19, CC1CC/C=C\[C@H]2OC34C=CCN(C(C)C)C(=O)[C@H]3N(CCCCCCO)C(=O)[C@@H]4C2C(=O)O1 (stereo partly drawn) 0.864, CC1CC/C=C\[C@H]2OC34C=CCN(c5ccc(Cl)cc5)C(=O)[C@H]3N(CCCCCO)C(=O)[C@]4(C)C2C(=O)O1 (stereo partly drawn) 0.227, COCCCNC(=O)[C@@]1(Sc2ccc(C)cc2)CC(=O)N(C2CCCCC2)[C@@H]1c1ccc(CO)cc1 -0.195, [N-]=[N+]=Nc1ccccc1[C@H]1OC(c2ccc(OCCCO)cc2)=N[C@@]1(Cc1ccccc1)C(=O)N1CCCCC1 0.617, CC(C)OC(=O)C=C1C[C@@H](c2ccc(C(F)(F)F)cc2)O[C@@H](c2ccc(C(F)(F)F)cc2)O1 1.41
